The record followed here is paper PMC11442847.

Some targets named below: ATP1B3 (UniProt P54709); DIP2B (UniProt Q9P265); INPP5F (UniProt Q9Y2H2); ITPR2 (UniProt Q14571); NMI (UniProt Q13287); S100A6 (UniProt P06703); SLC44A1 (UniProt Q8WWI5); WAC (UniProt Q9BTA9).
Test in all cases: cross-linking mass spectrometry
Holding throughout (conditions): DSSO, not determined

Regarding PLS3, P13797, the cross-linked residues result with ATP1B3 is listed as “K42 - K182”. For the substance PLK3, Q9H4B4, the cross-linked residues entry with DIP2B was “K217 - K118”. On to B2M, P61769, for which the cross-linked residues entry with INPP5F was “K39 - K352”. In the case of OAS2, P29728, in the assay with ITPR2, the cross-linked residues entry is “K388 - K954”. For the substance RNASEH1, O60930, in the assay with NMI, the cross-linked residues entry is given as “K236 - K156”. With TPD52L2, O43399, in the assay with S100A6, the cross-linked residues entry is on record as “K175 - K47”. Turning to KNTC1, P50748, the cross-linked residues entry with SLC44A1 is recorded as “K859 - K145”. For the substance CENPN, Q96H22, the cross-linked residues entry with WAC is on record as “K245 - K175”.
